Source: ChEMBL document CHEMBL4513216, “Probing the Open Global Health Chemical Diversity Library for Multistage-Active Starting Points for Next-Generation Antimalarials” (ACS Infect Dis, 2020)
In all, about 69,000 compounds went through this assay and about 8,600 (12%) showed an effect of 50% or more. The full list was thinned out, with strong results kept by preference.

system: Plasmodium berghei; test: Screen against P. berghei liver stage (PbLuc), transformed with Luciferase, at 10uM; type: functional, HepG2; settings: tested at 10 uM

SMILES	INHIBITION
CN(C)c1nccnc1C1CCN(C2CCCCC2O)CC1 (stereo not given)	17.4%
CNc1nc(C(=O)NCC2CCOc3ccccc3C2)cs1 (stereo not given)	53.3%
Cc1nccc(N2CCN(C3CCOCC3)CC(C(=O)N(C)C)C2)n1 (stereo not given)	25.8%
CCN(CC)CCN1CCO[C@H]2[C@@H](OCc3ccncc3)CC[C@@H]21	29%
COc1ccc(CC(=O)N2C[C@@H]3COC[C@]3(CN(C)C)C2)cc1	35.3%
Cc1nc(N)cc(N2CCCC(COc3cccc(F)c3)C2)n1 (stereo not given)	73.8%
Cc1nc(CN2CCCC(NCc3cnn(C)c3)C2)no1 (stereo not given)	-10.6%
CS(=O)(=O)N1CC2(CCCN2Cc2ccc(Cl)cc2)Cc2ccccc21 (stereo not given)	23.4%
Cc1nc(-c2cccc(C(=O)O)c2)cc(C2CCN(C(C)C)C2)n1 (stereo not given)	0.0932%
CCN(CC)CC(=O)NCCc1csc(N2CCCC2)n1	9.48%
CC(C)c1nn(C)c(N(C)C)c1CNC(C)c1ccccc1F (stereo not given)	15.5%
CN(C)C(=O)c1cccc(CNc2ccc(C#N)cn2)c1	73.8%
O=C(O)CC(NC(=O)CCCc1cccs1)c1ccc(F)cc1 (stereo not given)	18.4%
CCCC(=O)N(C)Cc1nc(N2CCCC2)ncc1-c1ccncc1	14.855%
CNc1ccnc(NCC(=O)Nc2cc(C)ccc2OC)n1	53%
CS(=O)(=O)NCc1cnc2n1CCN(Cc1ccco1)CC2	38.5%
O=C(c1ccco1)N1CCn2cc(CN3CCCC3)nc2C1	25.2%
CC(=O)N1CC2(CCCCN2Cc2ccc(Cl)cc2)Cc2ccccc21 (stereo not given)	59%
CN(C)C(=O)N1CC2(CCNCC2)c2cc(Cl)ccc21	83.5%
Fc1ccc(CC2CCN(Cc3nccs3)CC2)cc1	38.7%
CC1CN(Cc2noc(C3CC3)n2)CCN1Cc1nccn1C (stereo not given)	55.9%
NC(=O)c1cc2c(nc1CCOCc1ccccc1)CCC2	20.3%
Cc1ccc(OC2(C(=O)NC(C)c3csc(C)n3)CCNCC2)cc1 (stereo not given)	41.2%
Cc1nccn1C1CCCN(C(=O)c2ccc3cc[nH]c3c2)C1 (stereo not given)	4.52%
N#Cc1ccc(N2CCCC3(CCC(=O)N3CC3CC3)CC2)nc1 (stereo not given)	56.6%
Cc1ccc(CN2CC[C@H](c3nnc(-c4ccco4)o3)C2)cc1	-33%
O=C(COCCOc1ccccc1)Nc1ccnn1CC1CCOC1 (stereo not given)	69.9%

SMILES	INHIBITION
CN(C)S(=O)(=O)NCC1OCCc2cn(CC3CCOCC3)nc21 (stereo not given)	20.1%
c1ccc2c(c1)CC(n1ccnc1-c1cc3n(n1)CCNC3)CO2 (stereo not given)	43.9%
O=C(CCC1CCN(C2CSCCSC2)CC1)NCC1CCCO1 (stereo not given)	34.9%
O=C(NCCn1nc(-n2cncn2)ccc1=O)c1ccc(F)cc1F	7.77%
Cc1sc(Oc2ccccc2Cl)nc1C(=O)O	18.14%
Cc1noc(C(C)N2CCN(Cc3cccc(C#N)c3)CC2)n1 (stereo not given)	21.5%
Cc1cc(=O)[nH]c(-n2nc(-c3cccs3)cc2N)n1	20.9%
CC(C)N1CCCC(C(=O)N2CCN(c3nsc4ccccc34)CC2)C1 (stereo not given)	58.5%
Fc1cccc(-c2nc(CN3CCCC(Cn4cncn4)C3)co2)c1 (stereo not given)	11.9%
CS(=O)(=O)NCc1nnc2n1CCN(Cc1ccncc1)C2	64.9%
CC(C)OCCCN(CC(=O)N1CCNCC1)C(=O)c1cccc(Cl)c1	25.9%
COc1ccc(N(C(=O)c2ccc(C)nc2)C(C)C)cc1F	38%
CN(C)C(C(=O)N1CCCC1)c1ccccc1F (stereo not given)	29.7%
CN(C)CCN(Cc1ccc(C#N)cc1)C(=O)c1ccn(C)c(=O)c1	8.38%
COC(CNC(=O)C1CCN(S(C)(=O)=O)CC1)c1ccc(C)s1 (stereo not given)	36.8%
CN1CC(C(=O)N2CCC(Oc3ccccc3Cl)CC2)CC1=O (stereo not given)	35.5%
CCC(O)CN(Cc1ccccc1)S(=O)(=O)c1cnc(C)s1 (stereo not given)	52.6%
O=C1NCCc2c1sc1ccc(C(=O)N3CC[C@H](CO)[C@H](O)C3)cc21	12.1%
COc1ccccc1OC1CN(C(=O)Cc2c(C)nc3ccccn23)C1	-7.2%
Cc1cc(N2CCCN(c3ccnc(C)c3)CC2)ccn1	11.9%
CN1CC[C@H]2[C@H](C[C@@H](Cn3cncn3)N2c2nccs2)C1	69.7%
Cc1nnc2n1CCN(C(=O)C1CCC(n3cccc3)CC1)C2 (stereo not given)	20.8%
CC(NC(=O)COc1cccc[n+]1[O-])C1CC1 (stereo not given)	76.7%
CC(=O)NC1CCCN(C(=O)NCc2cc[nH]n2)C1 (stereo not given)	31.9%
CC(Cn1cccn1)NC(=O)N1CCN(Cc2cccnc2)CC1 (stereo not given)	74.6%
Clc1cccc(C[C@@H]2NCCC[C@@H]2Nc2cccc(Cl)c2)c1	92.6%
COc1cccc(-c2n[nH]c3c2CN(C(=O)c2ccncc2)CC3)c1	-4.91%

SMILES	INHIBITION
Cc1ncc2c(n1)CCN(Cc1nc(Cc3ccccc3)no1)C2	-154%
Cc1ccc(C(=O)NCc2ccnc(N3CCN(C)CC3)c2)cn1	38.9%
O=C(c1ccsc1)N1CCO[C@@H]2CN(Cc3ccco3)CC[C@@H]2C1	44.8%
O=C(O)c1ccc(N2CCC(Cc3ccccc3)CC2)nn1	-23.2%
Cc1oc(-c2cccs2)nc1C(=O)N1CCCC1Cn1cccn1 (stereo not given)	36.1%
COc1cc(C(=O)N(Cc2ccc(F)cc2)C2CC2)cc2c1OCCO2	13.4%
COc1ccc2c(c1)OCC(Cc1ccc(CN)cn1)C2 (stereo not given)	-45.5%
CN1CC(=O)N(c2ccccc2)CC12CCN(C(=O)c1cnccn1)C2 (stereo not given)	29.3%
Cc1ccc(NC(=O)N(C)Cc2cnn(C)c2)c(C)c1	-29.1%
O=C1CCC(C(=O)NCc2nncn2-c2ccccc2)CN1 (stereo not given)	51%
CCOC(=O)CCC(=O)N1CCC(Oc2ccc(C(F)(F)F)cn2)CC1	32.4%
CCNC(=O)[C@@H]1C[C@H](N)CN1C(=O)Cc1cc(C)ccc1C	-1.91%
CN(Cc1ccc(CCC(C)(C)O)cc1)Cc1cccnc1	57.1%
CC(=O)N1CC(C)CN(C(=O)c2cccnc2C)c2ccccc21 (stereo not given)	-9.8%
CCOCc1cnc2n1CCN(Cc1cccs1)C2C (stereo not given)	-10.5%
COc1ccc(NC(=O)NCc2cccc(N(C)C)n2)c(Cl)c1	7.49%
Cc1ccsc1C(=O)N1CCC(O)(CN2CCc3ccccc3C2)C1 (stereo not given)	33.7%
Cn1c(=O)oc2cc(Nc3nccnc3C#N)ccc21	36.5%
COc1ccc(OCCC(=O)N2CCCC2Cn2cccn2)cc1 (stereo not given)	-10.1%
Cc1c(Br)cnn1CC(=O)Nc1ccon1	34.2%
COC(=O)c1cc(C2CC2)nc2c(Cl)cnn12	20.9%
Cc1nc(NC(=O)OC(C)(C)C)sc1C#N	53.4%
CCCNC(=O)CCOc1cccc(F)c1	14.465%
c1cnc(N2CCOCC3(C2)CN(c2nccs2)CCO3)nc1 (stereo not given)	44.8%
Cc1cc(C(=O)NCc2ccc(F)cc2)c2c(C3CCCN3)noc2n1 (stereo not given)	31.7%
O=C(NCCNc1ccccn1)N1CCC(O)CC1	7.585%
CCc1nccn1-c1cccc(C2CCCN2)n1 (stereo not given)	31.3%

SMILES	INHIBITION
COCCNC(=O)[C@H]1CC[C@@H]2[C@@H](CCN2c2ncc(F)cn2)O1	0.734%
CC(C)CNC(=O)COc1cccc[n+]1[O-]	-12.1%
CCOc1ccccc1C(=O)NC(CC(=O)O)c1cccs1 (stereo not given)	13.3%
CN1CCn2c(-c3ccccc3)cnc2C12CCN(CC1CC1)CC2	29.8%
CC1CN(S(=O)(=O)c2ccc(C(=O)NCC(F)F)cc2)CCCO1 (stereo not given)	49.2%
CN(Cc1cnn(-c2ccccc2)n1)C1CCCN(c2cccnn2)C1 (stereo not given)	-19.4%
CS(=O)(=O)N1CC2(CCN(Cc3ccccn3)C2)Cc2ccccc21 (stereo not given)	14.3%
CCn1c(C)cc(C(=O)N2CCCC(n3ccnc3C)C2)c1C (stereo not given)	-11.3%
O=C(CC1CCN(c2ncnc3cccc(F)c23)CC1)N1CCCC1	-18.5%
CC(NC1(CNC(=O)CC2CCCC2)CCOCC1)c1ccccc1 (stereo not given)	82.1%
CCN(C)c1ncnc2c1CCN(CC1CCOC1)CC2 (stereo not given)	55.5%
Cc1noc([C@@]23CCO[C@@H]2CCN(C(=O)c2cc(C)[nH]c2C)C3)n1	24.9%
Cc1nn(C)c(C)c1C1CCCN1Cc1nc(-c2cccs2)no1 (stereo not given)	-2.53%
Cc1noc(CCCC(=O)NC(C)c2ccc(Cl)s2)n1 (stereo not given)	-2.95%
CCC(=O)N1CCN(c2ncnc3cc4c(cc23)OCCO4)CC1	41.6%
CNC(=O)NC(=O)CCSc1ccccc1Cl	41.8%
Cc1cc2[nH]c(=O)oc2cc1S(=O)(=O)N1C[C@@H](N(C)C)[C@H](C(C)C)C1	26.5%
CCN(Cc1cccc2c1OCO2)C(=O)NCCOC	31.3%
Nc1nc2c(c(N3CCCC(CN4CCCC4=O)C3)n1)CCNCC2 (stereo not given)	48.5%
CCOc1ccc(N(C)S(=O)(=O)c2c[nH]c(C(C)C)n2)cc1	10.3%
O=C(COc1ccc2c(c1)CCC2)N1CCCC1c1ccc[nH]1 (stereo not given)	-38.6%
NC(=O)CC1CC2(CCNCC2)c2cc(F)ccc21 (stereo not given)	59.3%
O=C(c1csc2nc(-c3ccc(Cl)cc3)cn12)N1CCCC(CO)C1 (stereo not given)	-16.6%
O=C(CC1CC1)N[C@@H]1CN(Cc2ccoc2)C[C@@H]2CCCO[C@@H]21	3.25%
